# Screening results deposited in PubChem BioAssay by National Center for Advancing Translational Sciences (NCATS).
# Shown are actives, neighbours in structure and some others; about 3% of the full set was active somewhere.
# USP1-UAF1 inh: Inhibitors of USP1/UAF1: Primary Screen. Ubiquitin carboxyl-terminal hydrolase 1 (Homo sapiens), O94782. recombinant USP1/UAF1, Ub-Rhodamine cleavage fluorescence. Potency, µM (doses to about 57.1 µM), inactives show top-dose activity change, negative = inhibition, hits mostly inhibitors. hit rate 0.23% among 390,000. AID 743255, 2014; further: on the % scale 0 is the no-effect control and ±100 the full control effect; nearly all actives have a fitted effect of over 60% in size
#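 USP1/UAF1 complex at 1 nM was preincubated with compound for 15 min at room temperature, then Ub-Rho substrate (150nM final) was added. Fluorescence (480/540 nm) was read kinetically, 6 reads every 60 seconds.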
# TSG101-PTAP inh: qHTS Assay for Iinhibitors of HIV-1 Budding by Blocking the Interaction of PTAP/TSG101; Tumor susceptibility gene 101 protein (Homo sapiens), Q99816; AID 493005, 2010; 340,000 tested, under 10 active; Potency, µM (highest dose often 115 µM), without a hit: at the top dose activity change, negative = inhibition, usual class: inhibitors; Fluorescence polarization, FITC-PTAP peptide / Tsg101 binding; active means well fitted inhibition curve with a large enough effect in the main read-out, with a control signal flat, not every such curve was filed as active; inconclusive means small, poorly fitted or top-dose-only effect, or effect the other way, or a change in a side signal; inactive means no such curve, though single readings can be large or run the other way; further: % of control where 0% means no effect
#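 Fluorescence polarization binding of Tsg101 binding domain (10 uM final) to FITC-labeled PTAP peptide (50 nM final) in HEPES pH 7.5 buffer with NaCl, Tween 20, EDTA, TCEP. Compounds added before peptide; binding 20 min at RT.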
# PLK1 PBD inh: qHTS for Inhibitors of PLK1-PDB (polo-like kinase 1 - polo-box domain): Primary Screen. Serine/threonine-protein kinase PLK1 (Homo sapiens), P53350. Plk1 PBD binding of FITC phosphopeptide, fluorescence polarization. Potency, µM, for the others: max response, negative = inhibition, hits mostly inhibitors. hit rate 2.8% among 360,000; further: series mostly up to about 57 µM; on the % scale 0 is the no-effect control and ±100 the full control effect; nearly all actives have a fitted effect of over 65% in size
# KAT2A inh: qHTS Assay for Inhibitors of GCN5L2 | AID 504327, 2011 | Histone acetyltransferase KAT2A (Homo sapiens), Q92830 | Potency, µM (titrated, usually from 58.9 µM), for the others: at the top dose activity change, negative = inhibition, actives largely listed as inhibitors | hit rate 0.21% among 390,000 | GCN5L2 HAT assay, ThioGlo1 CoA-SH fluorescence; further: on the % scale 0 is the no-effect control and ±100 the full control effect
#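 qHTS, 1536-well. 20nM enzyme, pH 7.5 HEPES/EDTA/Tween-20 buffer; 15 min compound preinc., RT. Start: 75uM H3(1-25), 70uM AcCoA, 50uM ThioGlo1. Read Ex340/Em540 at t=0 (autofluorescence flag) and t=20 min.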
# VDR inhibitor: Inhibitors of the vitamin D receptor (VDR): qHTS; Vitamin D3 receptor (Homo sapiens), P11473; VDR-SRC2-3 peptide fluorescence polarization, 2 h; Potency, µM, for inactives: max response, negative = inhibition, usual class: inhibitors; hit rate 0.93% among 400,000; further: on the % scale 0 is the no-effect control and ±100 the full control effect
#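 Measured by FP: displacement of SRC2-3 coactivator peptide from VDR by library compounds, following a two-hour ambient incubation.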
# The depositor's hits bear a star; ? = inconclusive; nt = no result given; ! = not active in a repeat. Unless noted, the call rests on the fitted dose curve; in most records, active means well fitted curve in the direction sought with a large enough effect; inconclusive means small, poorly fitted or top-dose-only effect, or another doubt; inactive means no such curve, though single readings can be large; an effect the other way counts as inactive or inconclusive. Potency means the concentration at half of the fitted maximal effect.
SMILES,USP1-UAF1 inh,TSG101-PTAP inh,PLK1 PBD inh,KAT2A inh,VDR inhibitor
O=C1c2ccccc2C(=O)N1CN(C(=O)c1ccccc1)c1ccc(O)cc1,-23%,-4%,21µM*,3%,10%
c1coc(-c2cc3nc(NC4CCCCC4)ccn3n2)c1,nt,nt,-6%,nt,nt
CCC(=O)c1c[nH]c(C(=O)NCc2cccs2)c1,-21%,-1%,1%,-14%,11%
O=C(Nc1ccccc1C(F)(F)F)c1ncoc1-c1ccco1,-15%,nt,nt,9%,16%
CCCC(C)c1nnc(NC(=O)CS(=O)(=O)Cc2ccccc2)s1 (stereo unspecified),-5%,-4%,14µM*,1%,?
CC1=NN(c2ccc(F)cc2)C(=O)C1C(c1cccc(O)c1)c1c(C)[nH]n(-c2ccc(F)cc2)c1=O (stereo unspecified),?,-7%,5.3µM*,-13%,-13%
O=C(Nc1cc2cc([N+](=O)[O-])ccc2oc1=O)c1cccs1,nt,nt,nt,-10%,nt
O=[N+]([O-])c1ccc(N2CCCCCC2)c([N+](=O)[O-])c1,-8%,-7%,-12%,-2%,-19%
COc1ccc(-c2csc(/C(C#N)=C\c3ccc(OC)c([N+](=O)[O-])c3)n2)cc1,-16%,?,-5%,-2%,-2%
CCOC(=O)C1CCCN(C(=O)c2cc(-c3ccncc3)nc3ccccc23)C1 (stereo unspecified),-12%,-3%,-2%,3%,-8%
CC(C)(C)c1ccc(OCC(=O)Nc2c(C(=O)c3ccc(F)cc3)oc3ccccc23)cc1,-17%,nt,nt,-3%,-9%
COc1ccccc1N1CCN(CCCCN2C(=O)C3CCCCN3C2=O)CC1 (stereo unspecified),-8%,-6%,8.4µM*,-4%,?
COc1ccccc1N(CC(=O)NC1CC2CCC1C2)S(=O)(=O)c1ccc(C)cc1 (stereo unspecified),-11%,-4%,-2%,-15%,-6%
CCOc1ccc(NC(=O)c2ccccc2SC)cc1,-24%,-2%,19µM*,35%,?
CCc1ccc(CN(C(=O)c2cc(=O)c3ccc(C)cc3o2)C2CCS(=O)(=O)C2)cc1 (stereo unspecified),47%,nt,nt,-3%,8%
CN(C)S(=O)(=O)c1ccc2c(c1)N(CC(=O)NCc1ccc(F)cc1)C(=O)CS2,-21%,nt,nt,-4%,0%
Cc1ccc(S(=O)(=O)ON2C(=O)c3ccccc3C2=O)c(C)c1,-21%,-4%,7.5µM*,-2%,18µM*
CC1(COc2ccc(CC3SC(=O)NC3=O)cc2)CCCCC1 (stereo unspecified),nt,nt,nt,25µM*!,-5%
CC(C)CC1=NN(C(=O)c2cccnc2)C(O)(C(F)(F)F)C1 (stereo unspecified),-14%,-2%,-9%,3%,-2%
CN1CCN(c2ncc3nc(-c4ccccc4)c(=O)n(-c4ccccc4)c3n2)CC1,nt,nt,nt,22µM*,1%
CCN(CC)c1ccc(/C=N/Nc2ccccc2)c(O)c1,?,-5%,?,-14%,79µM*
C[C@H](CO)N1C[C@H](C)[C@H](CN(C)C(=O)Nc2ccc(F)cc2)OCc2cnnn2CCCC1=O,-9%,nt,-22%,nt,nt
CCOc1ccc(NC(=O)C2(c3cccs3)CCOCC2)cc1,-16%,nt,nt,-3%,1%
CCOC(=O)C1CCN(S(=O)(=O)c2nc3nc(C)cc(C)n3n2)CC1,-7%,-6%,30µM*,0%,-6%
Cc1cnc(=O)[nH]c1SCC(=O)c1ccc(F)cc1,-10%,-6%,12µM*,-23%,?
O=C(NCc1cccc(F)c1)c1cccc2c1C(=O)c1ccc(N3CCC(Cc4ccccc4)CC3)cc1S2(=O)=O,7.9µM*,?,?,-7%,-11%
CC(=O)Nc1ccc(NC(=S)Nc2ccccc2)cc1,5%,0%,-11%,-7%,5%
COC(=O)c1c(C(=O)OC)c(-c2ccc(Cl)cc2)n2c1CS(=O)(=O)C2,0%,2%,4.2µM*,2%,?
